Assay results: PubChem BioAssay (EPA / NIEHS)
Active and inactive are the calls of the source. How the source made its calls: active means hit-call score of the fitted dose curve at least 0.9, where 1 is the maximum; inactive means score below 0.9.

experiment: ATG_GATA_CIS: Attagene CIS-FACTORIAL HepG2 Assay for human GATA Binding Protein (AID 2282944); details: HepG2 GATA cis-element reporter, Attagene multiplex mRNA; actives raise or lower the signal
Protocol: ATG_CIS is a cell-based, multiplexed-readout assay that uses HepG2, a human liver cell line, with measurements taken at 24 hours after chemical dosing in a 24-well plate.ATG_GATA_CIS is one of 52 assay component(s) measured or calculated from the ATG_CIS assay. It is designed to make measurements of mRNA induction, a form of inducible reporter, as detected with fluorescence intensity signals by Reverse transcription polymerase chain reaction (RT-PCR) and Capillary electrophoresis technology.Data from the assay component ATG_GATA_CIS was analyzed into 1 assay endpoint. This assay endpoint, ATG_GATA_CIS, was analyzed with bidirectional fitting relative to DMSO as the negative control and baseline of activity. Using a type of inducible reporter, measures of mRNA for gain or loss-of-signal activity can be used to understand the reporter gene at the transcription factor-level as they relate to the gene GATA1. Furthermore, this assay endpoint can be referred to as a primary readout, because this assay has produced multiple assay endpoints where this one serves a reporter gene function. To generalize the intended target to other relatable targets, this assay endpoint is annotated to the dna binding intended target family, where the subfamily is GATA proteins.
Human liver HepG2 cells are transiently transfected with multiple reporter transcription units (MRTUs) in 6-well plates using FuGene 6 reagent (Roche; 3 ml FuGene/1 mg DNA). The MRTU constructs are regulated by a cis-regulating element (promoter). […] A major difference between the CIS and TRANS system is that in CIS activities of endogenous TFs are measured, whereas the TRANS assay evaluates changes in activities of exogenous, chimeric NR-Gal4 proteins. […] At the end of 24 hour incubation, total RNA was isolated using TriZol reagent (Invitrogen). The isolated RNA is then reverse-transcribed using oligo(dT) primer and Mo-MLV reverse transcriptase (Invitrogen) with DNAse I (Ambion) treatment for 30 min. The one-tenth of the produced cDNA was amplified by PCR using Taq DNA polymerase (Invitrogen) and two reporter sequence-specific primers. The PCR products were fluorescently labeled by primer extension with 6-arboxyfluorescein (6-FAM) 5'-labeled reporter sequence-specific primer (2 min at 95 C, 20 s at 68 C and 10 min at 72 C) and these products were digested with 5U of HpaI (New England Biolabs) for 2h at 37 C. The fragments were purified using Qiaquick PCR columns (Qiagen), analyzed on an ABI 3130xL genetic analyzer (Applied Biosystems) with peak positions identified by using a set of X-rhodamine (ROX)-labeled MapMarker1000 molecular weight standards (BioVentures). The raw capillary electrophoresis data was processed using Attagraph software (Attagene).

outcome, inactive:
O=C(Nc1ccccc1)c1ccccc1O, O=C1CCCCCN1SSN1CCCCCC1=O, C1=CCCC1, C=CCOCC(O)CCl (stereo not given), O=C1CCCC(=O)O1, CC=CC(=O)N(CC)c1ccccc1C, C=CC=CC=CCCCCC, Cc1ccc(C2OC[C@@H]3OC(c4ccc(C)cc4)O[C@H]([C@H](O)CO)[C@@H]3O2)cc1 (stereo not given in full), Cc1ccc(N/N=c2\c(=O)cc/c(=N/Nc3ccc(S(=O)(=O)O)cc3)c2=O)c(C)c1, O=C(Nc1ccccc1SSc1ccccc1NC(=O)c1ccccc1)c1ccccc1, CN1C(=O)N(C)C(O)C1O (stereo not given), C=C(C)C(=O)OCCOc1ccccc1, CC=CC(F)(F)C(F)(F)C(F)(F)F, N=c1ccn2c(n1)O[C@H]1[C@H](O)[C@@H](CO)O[C@H]12, C=C1[C@H]2CC[C@@H]3[C@H]2C(C)(C)CCC[C@]13C, CC(C)(C)C(=O)CCc1ccc(Cl)cc1, NC(=O)NNC(N)=O, CCCCCC(C)O (stereo not given), CC(C)COC(=O)C=Cc1ccccc1, c1ccc(CCCc2ccncc2)cc1, CCCCCC/C=C/C=O, Cc1ccc(C(C)(C)C)cc1, C[C@]12C=CC(=O)C=C1CC[C@@H]1[C@@H]2[C@@H](O)C[C@@]2(C)[C@H]1CC[C@]2(O)C(=O)CO, O=C1CCC(=O)N1Cl, CC(=O)OC1C2(C)CCC(C2)C1(C)C (stereo not given), CCCCCCCCCCCCCCCC[N+](C)(C)CC, C=CC(=O)OCCC(=O)O, COc1cc(C)ccc1C(C)C, CCCCCCCC[N+](C)(CCCCCCCC)CCCCCCCC, Nc1ccc(Oc2ccc(N)c(N)c2)cc1, CCN(Cc1cccc(S(=O)(=O)O)c1)c1ccc(C(=C2C=CC(=[N+](CC)Cc3cccc(S(=O)(=O)[O-])c3)C=C2)c2ccccc2)cc1, O=C(Oc1ccccc1)c1ccc2ccccc2c1O, CCCOC(=O)CCCCC(=O)OCCC, O=C(O)c1cc(Cl)cc([N+](=O)[O-])c1Cl, NC(=O)OCC(COC(N)=O)c1ccccc1, Cc1cc(C)c(C)c(C)c1, C=CC(C)(C)C, Cc1ccc(C(C)c2ccc(C)c(C)c2)cc1C, SCCc1cnccn1, CO[Si](OC)(OC)c1ccccc1
